Data published in PubChem BioAssay.
The source made the active and inactive calls.

Experiment: basal 3T3-L1 adipocyte mitochondrial potential changes, profiling panel, cell-based, JC-1 fluorescence, 3T3-L1 adipocytes, 24 h, 100 nL compound (AID 1168); further: test concentration not given here
Conditions: JC-1 mitochondrial fluorescence, higher = more signal, called active from +8 up or from −8 down

z-score, inactive:
CCCCC(=C=CC[C@@H](O)c1cccc(OCCO)c1)CCO 1.27
C=CCOC(=O)[C@@H]1[C@H]2C(=O)O[C@H](c3ccccc3)[C@H](c3ccccc3)N2[C@H](c2ccc(OCCOC(=O)[C@H]3C[C@H]4C(=O)NCC(=O)N4[C@H]3c3ccc(O)cc3)cc2)[C@@]12C(=O)Nc1ccc(I)cc12 0.91
CN1C=C(C(=O)OCCS(C)(=O)=O)C(C(=O)OCCS(C)(=O)=O)=CC(CCCO)=CC1c1ccc(CN2CCCC2)cc1 (stereo unspecified) -0.469
COCCOC(=O)N1C(=O)[C@@]2(c3cc(C#CC4(O)CCCCCC4)ccc31)[C@H](C(=O)N1CCc3cc(OC)c(OC)cc3C1)[C@H]1C(=O)O[C@H](c3ccccc3)[C@H](c3ccccc3)N1[C@@H]2c1ccc(O)cc1 -0.093
O=C1O[C@@H](c2ccccc2)[C@@H](c2ccccc2)N2[C@@H](c3ccc(OCCO)cc3)[C@]3(C(=O)Nc4ccc(C#CCCO)cc43)[C@@H](C(=O)Nc3nc4ccccc4s3)[C@H]12 1.57
COCCCNC(=O)[C@@H]1c2ccccc2C(=O)N(C2CCCCC2)[C@H]1c1ccc(CO)cc1 -0.154
C=CC[C@]1(C(=O)NCc2ccccc2)COC(c2ccc(OCCCO)cc2)=N1 -0.436
CN(C)CCCNC(=O)[C@@]1(Cc2ccccc2I)c2ccccc2C(=O)N(Cc2ccccc2)[C@H]1c1ccc(CO)cc1 -0.354
COc1cccc(OC)c1C(=O)O[C@H]1[C@@H]2OC(=O)[C@H](Cc3cccc(Br)c3)C/C=C/C[C@@H](Cc3cccc(Br)c3)C(=O)O[C@H]2[C@@H](OC)O[C@@H]1CO -0.819
[N-]=[N+]=NCc1ccccc1C[C@]1(C(=O)NCc2ccccc2)N=C(c2ccc(OCCCO)cc2)O[C@H]1c1ccccc1CN=[N+]=[N-] -0.158
COCCOC(=O)N1C(=O)[C@@]2(c3cc(C#Cc4ccc(OC)cc4)ccc31)[C@H](c1ccc(OCCO)cc1)N1[C@H](c3ccccc3)[C@H](c3ccccc3)OC(=O)[C@H]1[C@@H]2C(=O)N1CCCCCCC1 -2.31
Cc1ccc(S[C@]2(C(=O)NC3CC3)CC(=O)N(Cc3cc(C(F)(F)F)cc(C(F)(F)F)c3)[C@@H]2c2ccc(CO)cc2I)cc1 -0.373
CC1(C)OC[C@@]23C=C(Br)[C@@H](C[C@H]12)[C@@]1(CO1)C3=O 0.228
CCOC(=O)C1=CC[C@@H](c2ccccc2)N(S(=O)(=O)c2ccc(C)cc2)[C@H]1C#N -1.04
COc1ccccc1CN1C(=O)c2ccccc2[C@](Cc2ccccc2I)(C(=O)NCCCN(C)C)[C@@H]1c1ccc(CO)cc1 1.29
CCCC=C(CCC)[C@@H](NC(=O)c1ccco1)c1ccc(C(=O)OC)cc1 -0.458
CC(C)(C)OC(=O)CC[C@]1(C(N)=O)N=C(c2ccc(OCCCO)cc2)O[C@H]1c1ccccc1CN=[N+]=[N-] 0.352
COc1ccc(NN2C(C(O)c3cc(C(F)(F)F)cc(C(F)(F)F)c3)C=CC3C(=O)N(C4CCCCC4)C(=O)C32)cc1 (stereo unspecified) 0.0313
COc1ccc(CCNC(=O)[C@@]2(C)c3ccccc3C(=O)N(Cc3cc(C(F)(F)F)cc(C(F)(F)F)c3)[C@H]2c2ccc(CO)cc2)cc1 -0.299
CC(C)C(=C=CC[C@@H](O)c1ccc(OCCO)cc1)CCO 0.437
C=CCC(OC(C)=O)[C@@H]1[C@@H](N(Cc2cc3ccccc3o2)C(=O)c2ccc(-c3ccccc3)cc2)c2cc(OCCCO)ccc2N1C(=O)c1ccc2ccccc2n1 (stereo partly specified) 0.229
CC(C)c1ccc(NN2C(C(O)C(C)C)C=CC3C(=O)N(c4ccccc4)C(=O)C32)cc1 (stereo unspecified) -1.52
CCCC[C@H]1OB(O)C[C@H]2C1=C(COC)C[C@H]1C(=O)C=CC(=O)[C@H]12 -1.46
COc1ccc([Si](C)(C)[C@H]2[C@H](CCn3cc([C@H](O)c4ccccc4)nn3)O[C@@]3(C(=O)N(c4ccccc4)c4ccccc43)[C@@H]2C)cc1 0.291
N#Cc1ccc(C(O)C2C=CC3C(=O)NC(=O)C3N2Nc2ccccn2)cc1 (stereo unspecified) -0.277
O=C1C2C=CC(C(O)c3cccs3)N(Nc3ccccc3)C2C(=O)N1c1ccccc1 (stereo unspecified) 0.673
